This is part of a sample that, as a whole, favours compounds with a hit. Of some 83,000 tested, about 20% had one in any assay.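 In brief: 96-well plates, 48 h treatment, single concentration, percent growth endpoint.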 Values without a mark were called inactive. Rule for the calls: active = growth percent below 10; inactive = the rest.

Consider three compounds from PubChem BioAssay (NCI).

This assay relates to HL-60(TB) leukemia. The assay can be described thus: NCI-60 one-dose screen, 48 h (100 = growth as untreated, 0 = no growth, -100 = all killed). Conditions: 10 µM unless noted.
As to `CC(=O)c1cc2c(N)c(C(=O)Nc3cccc4ccncc34)sc2nc1C`, the growth was 86.2%.

For the compound `FC(F)(F)c1cccc(-c2nnn(Cc3cc(-c4cccc(Cl)c4)no3)n2)c1`, the growth was 108%.

With `c1ccc(CSc2ncccc2-c2nnc(SCCN3CCOCC3)o2)cc1`, the growth was 101%.
